Among the test systems are T-47D breast; BT-549 breast; MDA-MB-435 melanoma; SW-620 colon; MCF7 breast; HCT-116 colon; HCC-2998 colon; KM12 colon; MDA-MB-468 breast.
Common to all, as to assay: NCI-60 one-dose screen, 48 h (100 = growth as untreated, 0 = no growth, -100 = all killed)

Compounds without any hit were thinned out: in the full panel of roughly 83,000, 20% have a hit.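 96-well plates, one dose, 48 hours. Percent growth reported; active if below 10.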 Values without a mark were called inactive. Activity calls are given as the source filed them.

For the compound `O=C1Nc2cc(-c3ccc(NS(=O)(=O)c4ccc(C(F)(F)F)cc4)cc3)ccc2/C1=C/c1ccc[nH]1`, the growth in the experiment with T-47D breast (10 µM unless noted) is 18.1%; in the experiment on BT-549 breast (10 µM unless noted), -8.7% (active); in the experiment with MDA-MB-435 melanoma (10 µM unless noted), 9.69% (active); with SW-620 colon (10 µM unless noted) it was 33.3%; in the experiment on MCF7 breast (10 µM unless noted), 0.78% (active); in the experiment with HCT-116 colon (10 µM unless noted) it was 2.8% (active). Besides, the growth in the experiment on HCC-2998 colon (10 µM unless noted) is 30.5%; with KM12 colon (10 µM unless noted), 20.8%.

As to `CC/C(=C(\c1ccc(O)cc1)c1ccc(OCCN(C)C(=O)COCCNC(=O)Cc2ccc3c(c2)CN([C@@H]2CCC(=O)NC2=O)C3=O)cc1)c1ccccc1`, the growth with T-47D breast (1 µM) was 15.5%; in the experiment on T-47D breast (10 µM), 7.16% (active); in the experiment on BT-549 breast (1 µM), -25.9% (active); with BT-549 breast (10 µM) it was -22.3% (active); in the experiment with MDA-MB-435 melanoma (1 µM) it was 97%; in the experiment with MDA-MB-435 melanoma (10 µM), 59.2%. The growth in the experiment with SW-620 colon (1 µM) is 57.5%; in the experiment with SW-620 colon (10 µM) it was 23.8%; with MCF7 breast (1 µM), 33.4%; in the experiment on MCF7 breast (10 µM) it was 20%; in the experiment on HCT-116 colon (1 µM) it was 94.2%; in the experiment on HCT-116 colon (10 µM), 99.6%. The growth with HCC-2998 colon (1 µM) was 64.5%; with HCC-2998 colon (10 µM), 30.2%; in the experiment with KM12 colon (1 µM), 94.3%; with KM12 colon (10 µM) it was 47.5%; in the experiment on MDA-MB-468 breast (1 µM) it was -11.7% (active); in the experiment with MDA-MB-468 breast (10 µM) it was -28.3% (active).

For the compound `N#CC1=C(c2ccco2)Nc2c(c(-c3ccccc3)nn2-c2ccccc2)C12C(=O)Nc1ccc(Br)cc12` (configuration not stated), the growth with T-47D breast (10 µM unless noted) was 48.5%; with BT-549 breast (10 µM unless noted), 70.4%; in the experiment with MDA-MB-435 melanoma (10 µM unless noted), 59.8%; in the experiment on SW-620 colon (10 µM unless noted), 46.3%; in the experiment on MCF7 breast (10 µM unless noted), 39.8%; in the experiment on HCT-116 colon (10 µM unless noted) it was 5.08% (active). The values for the growth in the experiment with HCC-2998 colon (10 µM unless noted) and with KM12 colon (10 µM unless noted) were 91.8% and 66.4%, respectively.

Consider `Clc1ccc(-c2nc3c4c(-c5ccccc5)c(-c5ccccc5)n(Cc5ccccc5)c4ncn3n2)cc1`, for which the growth in the experiment on T-47D breast (10 µM unless noted) is 7.51% (active); in the experiment on BT-549 breast (10 µM unless noted), -28.4% (active); in the experiment on MDA-MB-435 melanoma (10 µM unless noted), 5.5% (active); in the experiment with SW-620 colon (10 µM unless noted), 12%; in the experiment with MCF7 breast (10 µM unless noted), -2.7% (active); in the experiment on HCT-116 colon (10 µM unless noted), 3.25% (active). Also, the growth with HCC-2998 colon (10 µM unless noted) was 22.1%; in the experiment on KM12 colon (10 µM unless noted), 9.06% (active).

`COc1ccc(C(=O)/C=C/c2ccc3c(c2)OCCO3)cc1S(N)(=O)=O`: the growth in the experiment on T-47D breast (10 µM unless noted) is 53%; in the experiment with BT-549 breast (10 µM unless noted), 65.4%; in the experiment on MDA-MB-435 melanoma (10 µM unless noted), 87.8%; in the experiment on SW-620 colon (10 µM unless noted), 32.3%; with MCF7 breast (10 µM unless noted), 23.2%; in the experiment on HCT-116 colon (10 µM unless noted), 42.9%. Besides, the figures for the growth in the experiment with HCC-2998 colon (10 µM unless noted) and with KM12 colon (10 µM unless noted) were 99.1% and 85.8%, respectively.

In the case of `COc1ccc(N=Nc2c(N)nn3c(N)c(C#N)c(-c4ccc(C)cc4)nc23)cc1`, the growth with T-47D breast (10 µM unless noted) was 7.1% (active); with BT-549 breast (10 µM unless noted), 56.2%; in the experiment on MDA-MB-435 melanoma (10 µM unless noted), 56.6%; with SW-620 colon (10 µM unless noted), 67.2%; with MCF7 breast (10 µM unless noted) it was 12.5%; in the experiment with HCT-116 colon (10 µM unless noted) it was 45.4%. For the same compound, the growth with HCC-2998 colon (10 µM unless noted) was 73%; in the experiment on KM12 colon (10 µM unless noted), 43.5%.

On to `CC(C)CN1C(=O)/C(=C\C(=O)c2cc3ccccc3oc2=O)c2ccccc21`, for which the growth in the experiment on T-47D breast (10 µM unless noted) is 44.7%; with BT-549 breast (10 µM unless noted) it was 111%; with MDA-MB-435 melanoma (10 µM unless noted), 98.8%; in the experiment with SW-620 colon (10 µM unless noted), 41%; in the experiment with MCF7 breast (10 µM unless noted) it was 58.1%; in the experiment with HCT-116 colon (10 µM unless noted) it was 91.2%. Also, the growth was 118% with HCC-2998 colon (10 µM unless noted) and 103% with KM12 colon (10 µM unless noted).

For the compound `CC1=C(C)C(=O)C(N2CCSCC2)=CC1=O`, the growth in the experiment with T-47D breast (10 µM unless noted) was 105%; in the experiment with BT-549 breast (10 µM unless noted), 91%; in the experiment with MDA-MB-435 melanoma (10 µM unless noted), 112%; in the experiment with SW-620 colon (10 µM unless noted), 97.3%; in the experiment with MCF7 breast (10 µM unless noted), 99.6%; with HCT-116 colon (10 µM unless noted), 93%. Also, the growth is 109% with HCC-2998 colon (10 µM unless noted) and 105% in the experiment on KM12 colon (10 µM unless noted).

On to `COc1ccc(C2=NN(C(=O)[C@H]3[C@@H](c4ccco4)c4sc(=O)[nH]c4S[C@@H]3C)C(c3ccc4ccccc4c3)C2)cc1` (some centres not stated), for which the growth is 9.22% (active) with T-47D breast (10 µM unless noted); 76.2% in the experiment with BT-549 breast (10 µM unless noted); 41.8% with MDA-MB-435 melanoma (10 µM unless noted); 24.9% in the experiment with SW-620 colon (10 µM unless noted); 13.1% in the experiment on MCF7 breast (10 µM unless noted); 16.1% with HCT-116 colon (10 µM unless noted). Moreover, the growth in the experiment with HCC-2998 colon (10 µM unless noted) is 27.3%; with KM12 colon (10 µM unless noted), 33.9%.

For the compound `CN1C(=O)C2(C(C#N)=C(c3ccc(Cl)cc3)Nc3c2c(-c2ccccc2)nn3-c2ccccc2)c2ccccc21` (configuration not stated), the growth with T-47D breast (10 µM unless noted) was 84.6%; in the experiment with BT-549 breast (10 µM unless noted) it was 93.8%; with MDA-MB-435 melanoma (10 µM unless noted), 97.1%; in the experiment with SW-620 colon (10 µM unless noted), 106%; with MCF7 breast (10 µM unless noted) it was 73.8%; in the experiment with HCT-116 colon (10 µM unless noted) it was 73.8%. The growth was 87% in the experiment with HCC-2998 colon (10 µM unless noted) and 94.9% in the experiment on KM12 colon (10 µM unless noted).

As to `COc1ccc(/C=C/c2nc3ccccc3c(=O)n2CC(=O)Nc2ccccc2)cc1`, the growth was -20.4% (active) in the experiment on T-47D breast (10 µM unless noted); 98.5% with BT-549 breast (10 µM unless noted); 85.2% in the experiment on MDA-MB-435 melanoma (10 µM unless noted); 61.6% in the experiment on SW-620 colon (10 µM unless noted); 54.9% in the experiment on MCF7 breast (10 µM unless noted); 21% in the experiment on HCT-116 colon (10 µM unless noted). Besides, the results for the growth in the experiment on HCC-2998 colon (10 µM unless noted) and with KM12 colon (10 µM unless noted) were 80.2% and 66.9%, respectively.

Consider `O=C(c1ccc(Cl)cc1)C1[C@H](c2ccccc2Cl)[C@@H](c2ccccc2)NC12C(=O)Nc1ccc(Cl)cc12` (some centres not stated), for which the growth was -71.1% (active) in the experiment with T-47D breast (10 µM unless noted); -87.2% (active) in the experiment on BT-549 breast (10 µM unless noted); -87.5% (active) with MDA-MB-435 melanoma (10 µM unless noted); -61.5% (active) in the experiment with SW-620 colon (10 µM unless noted); -37.7% (active) in the experiment with MCF7 breast (10 µM unless noted); -89.3% (active) in the experiment with HCT-116 colon (10 µM unless noted). Also, the growth with HCC-2998 colon (10 µM unless noted) is -85.6% (active); in the experiment with KM12 colon (10 µM unless noted) it was -48% (active).

Take `Cn1cc(-c2cc(N)n3nc(-c4c[nH]c5ccccc45)cc3n2)c2cc(Cl)ccc21`: the growth is -77.5% (active) in the experiment with T-47D breast (10 µM unless noted); -3.57% (active) in the experiment with BT-549 breast (10 µM unless noted); -51.7% (active) in the experiment on MDA-MB-435 melanoma (10 µM unless noted); -84.9% (active) with SW-620 colon (10 µM unless noted); -70.3% (active) in the experiment on MCF7 breast (10 µM unless noted); -73.4% (active) in the experiment with HCT-116 colon (10 µM unless noted). The figures for the growth in the experiment on HCC-2998 colon (10 µM unless noted) and in the experiment with KM12 colon (10 µM unless noted) were -80% (active) and -70.5% (active), respectively.

With `O=C(CSc1nc2sc3c(c2c(=O)n1-c1ccc(Cl)cc1)CCCC3)N/N=C/C=C/c1ccccc1`, the growth in the experiment on T-47D breast (10 µM unless noted) is -24.5% (active); with BT-549 breast (10 µM unless noted), -73.7% (active); in the experiment with MDA-MB-435 melanoma (10 µM unless noted) it was -50.1% (active); with SW-620 colon (10 µM unless noted), -55.5% (active); in the experiment with MCF7 breast (10 µM unless noted), 12.6%; with HCT-116 colon (10 µM unless noted), -13.5% (active). Moreover, the growth is 6.29% (active) in the experiment on HCC-2998 colon (10 µM unless noted) and 39.9% in the experiment on KM12 colon (10 µM unless noted).
